# Experimental data published in the supplement of paper PMC10849652.
# The full data set covers some 7,900 targets. This sample favours those with a hit. About 0.6% of all pairs of compound and target were hits. Unmarked numbers belong to inactive results.
# How the values were obtained:
# Assay in all cases: log2 fold change, soluble protein after heating vs DMSO (PISA); higher = thermal stabilisation; K562 cells, 10 uM, 30 min; active = over 0.2 and 3.5 SD of the protein, either way, in both replicates (recomputed)
# bafetinib = compound: Cc1ccc(NC(=O)c2ccc(CN3CC[C@H](N(C)C)C3)c(C(F)(F)F)c2)cc1Nc1nccc(-c2cncnc2)n1 [bafetinib]
# Outline: (§1)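 Soluble protein was defined as the supernatant after 21,000xg for 90 min. It came from K562 cells at 2×10^6 cells/mL given 10 μM compound for 30 min, heated in aliquots for 3 min across 48°C-58°C, pooled, and extracted in PBS with 0.5% NP-40 at 4°C, and was quantified by TMTpro 16plex LC-MS/MS with equalised channel sums. Thermal stability against control samples, from duplicates, is reported as log2 fold change.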
# [1] = compound: Cc1cccc(CC(=O)N2CCc3c2ccc(-c2cn(C)c4ncnc(N)c24)c3F)n1
# Outline: as §1
# dasatinib = compound: Cc1nc(Nc2ncc(C(=O)Nc3c(C)cccc3Cl)s2)cc(N2CCN(CCO)CC2)n1 [dasatinib]
# Outline: as §1
# [2] = compound: Cn1cc(-c2ccc3nnc(C(F)(F)c4ccc5ncccc5c4)n3n2)cn1
# Outline: as §1
# tipifarnib = compound: Cn1cncc1[C@@](N)(c1ccc(Cl)cc1)c1ccc2c(c1)c(-c1cccc(Cl)c1)cc(=O)n2C [tipifarnib]
# Outline: as §1
# [3] = compound: NC(=O)Nc1cc(-c2cccc(F)c2)sc1C(=O)N[C@H]1CCCNC1
# Outline: as §1
# [4] = compound: NC(=O)c1cnc(N[C@@H]2CCCC[C@@H]2N)nc1Nc1cccc(-n2nccn2)c1
# Outline: as §1
# [5] = compound: NCC(=O)Nc1ccc(-n2nc(C(F)(F)F)cc2-c2ccc3c(ccc4ccccc43)c2)cc1
# Outline: as §1
# entinostat = compound: Nc1ccccc1NC(=O)c1ccc(CNC(=O)OCc2cccnc2)cc1 [entinostat]
# Outline: as §1
# vorinostat = compound: O=C(CCCCCCC(=O)Nc1ccccc1)NO [vorinostat]
# Outline: as §1
# [6] = compound: O=C1NC(=O)C(c2cnc3ccccn23)=C1c1cn2c3c(cc(F)cc13)CN(C(=O)N1CCCCC1)CC2
# Outline: as §1
# [7] = compound: Cn1cc(-c2ccc3c(c2)CCN3C(=O)Cc2cccc(C(F)(F)F)c2)c2c(N)ncnc21
# Outline: as §1
# mubritinib = compound: FC(F)(F)c1ccc(/C=C/c2nc(COc3ccc(CCCCn4ccnn4)cc3)co2)cc1 [mubritinib]
# Outline: as §1
# [8] = compound: NC1(c2ccc(-c3nc4ccn5c(=O)[nH]nc5c4cc3-c3ccccc3)cc2)CCC1
# Outline: as §1
# silmitasertib = compound: O=C(O)c1ccc2c(c1)nc(Nc1cccc(Cl)c1)c1ccncc12 [silmitasertib]
# Outline: as §1
# nilotinib = compound: Cc1cn(-c2cc(NC(=O)c3ccc(C)c(Nc4nccc(-c5cccnc5)n4)c3)cc(C(F)(F)F)c2)cn1 [nilotinib]
# Outline: as §1
# [9] = compound: Cc1nc(Nc2n[nH]c3c2CN(C(=O)N[C@H](CN(C)C)c2ccccc2)C3(C)C)c2sccc2n1
# Outline: as §1
# [10] = compound: Cc1ncc(-c2ccnc(Nc3ccc(S(C)(=O)=O)cc3)n2)n1C(C)C
# Outline: as §1
# citarinostat = compound: O=C(CCCCCCNC(=O)c1cnc(N(c2ccccc2)c2ccccc2Cl)nc1)NO [citarinostat]
# Outline: as §1
# [11] = compound: c1cc(OCCN2CCCCC2)cc(-c2n[nH]c3ccc(-c4nnc[nH]4)cc23)c1
# Outline: as §1
# UniProt P49336, sequence (P49336 whole entry, looked up): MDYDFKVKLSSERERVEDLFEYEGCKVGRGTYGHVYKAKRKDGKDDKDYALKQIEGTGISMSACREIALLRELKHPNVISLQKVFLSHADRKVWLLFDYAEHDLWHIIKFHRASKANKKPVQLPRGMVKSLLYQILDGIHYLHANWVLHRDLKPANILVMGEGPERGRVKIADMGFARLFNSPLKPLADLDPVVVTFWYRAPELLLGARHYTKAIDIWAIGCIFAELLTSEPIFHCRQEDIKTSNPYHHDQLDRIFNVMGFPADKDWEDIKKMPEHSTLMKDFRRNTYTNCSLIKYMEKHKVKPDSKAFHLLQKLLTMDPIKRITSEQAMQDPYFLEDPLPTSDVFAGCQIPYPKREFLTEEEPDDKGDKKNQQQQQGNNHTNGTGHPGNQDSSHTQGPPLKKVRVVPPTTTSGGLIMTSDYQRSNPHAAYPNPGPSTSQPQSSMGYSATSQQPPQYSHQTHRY
# UniProt Q9BSQ5, sequence (Q9BSQ5 whole entry, looked up): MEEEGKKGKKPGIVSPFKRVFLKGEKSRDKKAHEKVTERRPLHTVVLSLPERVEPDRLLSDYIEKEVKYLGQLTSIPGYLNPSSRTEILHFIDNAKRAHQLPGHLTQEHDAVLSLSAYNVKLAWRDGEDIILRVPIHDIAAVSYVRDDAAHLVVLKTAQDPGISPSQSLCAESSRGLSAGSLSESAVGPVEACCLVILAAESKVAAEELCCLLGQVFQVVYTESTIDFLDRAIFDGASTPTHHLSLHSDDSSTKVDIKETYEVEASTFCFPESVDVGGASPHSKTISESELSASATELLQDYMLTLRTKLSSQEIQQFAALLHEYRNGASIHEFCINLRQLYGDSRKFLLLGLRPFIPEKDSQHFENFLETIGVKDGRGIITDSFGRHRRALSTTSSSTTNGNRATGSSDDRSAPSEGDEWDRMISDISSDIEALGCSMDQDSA
# UniProt Q13901, sequence (Q13901 whole entry, looked up): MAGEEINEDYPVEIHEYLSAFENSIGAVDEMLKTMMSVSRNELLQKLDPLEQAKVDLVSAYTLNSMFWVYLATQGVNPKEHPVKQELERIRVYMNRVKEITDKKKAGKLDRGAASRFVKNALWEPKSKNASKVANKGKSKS
# UniProt P55210, sequence (P55210 whole entry, looked up): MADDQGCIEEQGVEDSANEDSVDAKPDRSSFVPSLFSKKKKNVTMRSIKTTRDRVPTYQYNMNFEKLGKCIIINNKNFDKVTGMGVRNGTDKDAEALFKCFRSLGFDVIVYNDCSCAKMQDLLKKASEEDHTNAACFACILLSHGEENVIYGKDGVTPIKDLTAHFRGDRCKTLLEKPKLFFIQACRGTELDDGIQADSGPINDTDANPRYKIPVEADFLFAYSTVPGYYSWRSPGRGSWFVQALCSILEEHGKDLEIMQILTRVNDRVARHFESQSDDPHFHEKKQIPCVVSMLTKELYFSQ
# UniProt Q9NRR8, sequence (Q9NRR8 whole entry, looked up): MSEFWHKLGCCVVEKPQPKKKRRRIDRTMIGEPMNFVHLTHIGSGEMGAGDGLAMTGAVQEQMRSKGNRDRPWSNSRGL
# UniProt Q9H9S4, sequence (Q9H9S4 whole entry, looked up): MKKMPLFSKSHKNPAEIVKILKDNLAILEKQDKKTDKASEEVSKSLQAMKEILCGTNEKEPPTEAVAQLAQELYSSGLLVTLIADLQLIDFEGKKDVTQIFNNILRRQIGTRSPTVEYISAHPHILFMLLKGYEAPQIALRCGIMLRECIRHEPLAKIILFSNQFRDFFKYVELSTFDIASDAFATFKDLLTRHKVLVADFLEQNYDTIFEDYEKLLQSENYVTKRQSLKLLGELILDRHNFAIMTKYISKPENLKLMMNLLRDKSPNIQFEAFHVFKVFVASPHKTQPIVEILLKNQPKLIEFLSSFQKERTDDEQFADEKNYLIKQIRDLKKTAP
# UniProt P15954, sequence (P15954 whole entry, looked up): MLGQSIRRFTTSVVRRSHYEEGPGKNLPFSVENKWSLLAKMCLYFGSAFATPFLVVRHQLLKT
# UniProt P51636, sequence (P51636 whole entry, looked up): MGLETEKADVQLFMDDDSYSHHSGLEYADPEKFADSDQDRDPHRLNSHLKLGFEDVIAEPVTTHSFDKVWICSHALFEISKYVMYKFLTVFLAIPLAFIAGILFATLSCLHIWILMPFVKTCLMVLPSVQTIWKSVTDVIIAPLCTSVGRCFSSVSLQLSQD
# UniProt Q96MX0, sequence (Q96MX0 whole entry, looked up): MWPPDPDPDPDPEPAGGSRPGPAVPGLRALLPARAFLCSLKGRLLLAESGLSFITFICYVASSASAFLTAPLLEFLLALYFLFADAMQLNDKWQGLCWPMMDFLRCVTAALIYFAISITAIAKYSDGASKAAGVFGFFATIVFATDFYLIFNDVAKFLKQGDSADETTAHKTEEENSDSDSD
# UniProt P30281, sequence (P30281 whole entry, looked up): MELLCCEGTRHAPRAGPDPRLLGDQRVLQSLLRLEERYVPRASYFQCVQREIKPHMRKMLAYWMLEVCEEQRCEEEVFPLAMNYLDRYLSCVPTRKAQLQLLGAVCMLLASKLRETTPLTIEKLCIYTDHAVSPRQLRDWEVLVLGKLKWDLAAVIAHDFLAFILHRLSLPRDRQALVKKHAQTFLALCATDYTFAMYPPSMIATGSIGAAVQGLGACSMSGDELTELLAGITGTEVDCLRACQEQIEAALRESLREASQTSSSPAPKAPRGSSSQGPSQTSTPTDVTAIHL
# UniProt Q9NPF2, sequence (Q9NPF2 whole entry, looked up): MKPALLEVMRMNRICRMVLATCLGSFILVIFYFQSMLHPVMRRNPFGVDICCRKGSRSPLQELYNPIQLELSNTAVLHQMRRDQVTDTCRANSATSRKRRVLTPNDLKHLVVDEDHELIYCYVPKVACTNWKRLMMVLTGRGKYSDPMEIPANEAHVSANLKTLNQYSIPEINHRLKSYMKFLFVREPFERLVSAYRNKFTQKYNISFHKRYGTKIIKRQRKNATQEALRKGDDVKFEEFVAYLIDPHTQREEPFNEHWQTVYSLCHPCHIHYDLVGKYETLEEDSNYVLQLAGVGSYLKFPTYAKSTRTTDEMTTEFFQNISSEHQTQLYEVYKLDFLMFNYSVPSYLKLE
# UniProt Q9UNS2, sequence (Q9UNS2 whole entry, looked up): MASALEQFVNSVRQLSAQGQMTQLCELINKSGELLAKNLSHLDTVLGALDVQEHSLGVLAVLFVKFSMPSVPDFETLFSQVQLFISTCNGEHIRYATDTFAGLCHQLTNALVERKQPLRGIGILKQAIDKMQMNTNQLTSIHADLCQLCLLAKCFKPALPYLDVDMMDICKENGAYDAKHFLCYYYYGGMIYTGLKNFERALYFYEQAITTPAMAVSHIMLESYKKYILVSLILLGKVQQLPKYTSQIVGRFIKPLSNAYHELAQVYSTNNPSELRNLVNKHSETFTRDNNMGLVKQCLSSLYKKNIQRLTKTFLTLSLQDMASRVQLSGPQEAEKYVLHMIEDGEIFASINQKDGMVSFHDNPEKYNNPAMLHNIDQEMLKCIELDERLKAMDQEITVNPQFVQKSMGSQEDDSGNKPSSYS
# UniProt P24863, sequence (P24863 whole entry, looked up): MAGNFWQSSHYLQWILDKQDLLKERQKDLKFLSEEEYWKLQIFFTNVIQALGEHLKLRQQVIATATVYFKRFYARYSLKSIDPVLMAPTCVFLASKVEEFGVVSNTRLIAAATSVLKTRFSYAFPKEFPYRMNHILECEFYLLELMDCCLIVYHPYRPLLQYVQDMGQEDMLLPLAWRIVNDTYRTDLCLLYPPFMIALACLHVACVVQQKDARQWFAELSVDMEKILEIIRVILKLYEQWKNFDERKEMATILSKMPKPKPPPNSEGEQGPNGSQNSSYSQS
# UniProt A8MTT3, sequence (A8MTT3 whole entry, looked up): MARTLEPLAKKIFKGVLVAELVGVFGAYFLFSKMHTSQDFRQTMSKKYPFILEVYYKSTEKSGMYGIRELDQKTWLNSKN
# UniProt Q96G28, sequence (Q96G28 whole entry, looked up): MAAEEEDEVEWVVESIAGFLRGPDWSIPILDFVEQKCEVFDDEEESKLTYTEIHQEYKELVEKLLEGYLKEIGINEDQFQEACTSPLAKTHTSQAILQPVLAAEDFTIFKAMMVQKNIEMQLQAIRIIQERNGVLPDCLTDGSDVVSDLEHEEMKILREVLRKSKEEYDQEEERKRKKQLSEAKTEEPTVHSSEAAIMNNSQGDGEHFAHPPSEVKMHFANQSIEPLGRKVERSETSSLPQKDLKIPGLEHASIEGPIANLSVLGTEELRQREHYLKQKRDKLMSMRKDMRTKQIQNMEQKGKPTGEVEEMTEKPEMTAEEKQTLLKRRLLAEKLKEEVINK
# UniProt Q15417, sequence (Q15417 whole entry, looked up): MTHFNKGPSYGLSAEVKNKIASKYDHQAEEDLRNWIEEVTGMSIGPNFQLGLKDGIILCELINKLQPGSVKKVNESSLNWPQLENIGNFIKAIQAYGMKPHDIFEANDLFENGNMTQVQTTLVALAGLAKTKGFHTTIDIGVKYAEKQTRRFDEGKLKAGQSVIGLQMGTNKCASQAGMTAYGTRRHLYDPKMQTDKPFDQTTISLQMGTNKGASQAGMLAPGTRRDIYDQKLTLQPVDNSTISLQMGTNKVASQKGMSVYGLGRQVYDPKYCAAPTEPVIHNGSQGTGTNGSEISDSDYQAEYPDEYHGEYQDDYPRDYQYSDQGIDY
# UniProt Q6P5X5, sequence (Q6P5X5 whole entry, looked up): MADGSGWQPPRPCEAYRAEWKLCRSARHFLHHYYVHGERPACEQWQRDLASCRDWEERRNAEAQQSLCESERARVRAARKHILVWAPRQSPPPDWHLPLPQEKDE
# UniProt P24311, sequence (P24311 whole entry, looked up): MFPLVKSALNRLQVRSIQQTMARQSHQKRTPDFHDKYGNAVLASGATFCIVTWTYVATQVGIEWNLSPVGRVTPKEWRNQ
Target,log2 fold change (bafetinib),log2 fold change [1],log2 fold change (dasatinib),log2 fold change [2],log2 fold change (tipifarnib),log2 fold change [3],log2 fold change [4],log2 fold change [5],log2 fold change (entinostat),log2 fold change (vorinostat),log2 fold change [6],log2 fold change [7],log2 fold change (mubritinib),log2 fold change [8],log2 fold change (silmitasertib),log2 fold change (nilotinib),log2 fold change [9],log2 fold change [10],log2 fold change (citarinostat),log2 fold change [11]
CRTC1 isoform 2 (UniProt Q6UUV9),0.021,-0.093,-0.034,-0.079,-0.267,-0.132,-0.151,0.01,0.044,0.012,-0.371,–,–,–,–,–,–,–,–,–
CCNC (UniProt P24863),0.031,0.055,-0.074,-0.015,–,-0.032,-0.105,-0.033,0.04,-0.039,0.039,-0.091,-0.016,-0.017,0.183,–,–,–,–,–
CHST11 (UniProt Q9NPF2),-0.01,-0.117,–,-0.249,-0.012,-0.045,0.068,0.139,-0.027,0.001,0.013,0.039,-0.064,-0.181,-0.044,0.049,-0.026,0.008,0.276,0.054
COX7B (UniProt P24311),0.109,0.037,0.074,–,-0.024,0.094,-0.001,0.02,-0.054,0.012,0.036,-0.011,0.026,-0.028,0.039,0.053,0.037,0.01,-0.013,-0.026
COX7C (UniProt P15954),-0.066,-0.077,0.073,0.366,0.105,0.009,0.048,0.046,0.014,-0.017,-0.089,–,0.112,-0.013,-0.003,0.148,-0.041,-0.158,0.079,-0.059
CFAP36 isoform 2 (UniProt Q96G28),0.022,-0.055,0.014,0.128,0.002,0.027,-0.1,-0.152,0.023,-0.014,-0.025,-0.047,0,-0.095,0.131,–,–,–,-0.022,0.065
CCM2 isoform 2 (UniProt Q9BSQ5),-0.059,-0.038,-0.003,-0.021,-0.024,-0.103,–,-0.067,0.326 (active),-0.038,-0.136,0.043,-0.061,-0.09,0.048,–,–,–,-0.073,0.069
CCND3 (UniProt P30281),0.07,-0.016,-0.08,0.092,0.026,–,-0.204,0.184,–,0.048,0.069,0.04,0.024,-0.001,0.28,–,–,–,0,0.183
CASP7 isoform 3 (UniProt P55210),-1.01 (active),-0.401,-0.239,–,–,–,–,–,–,0.044,-0.048,–,–,–,–,0.145,-0.001,-0.102,-0.058,0.021
C1D (UniProt Q13901),-0.026,-0.013,–,0.018,0.151,0.187,0.322 (active),0.033,-0.012,0.116,0.003,–,0.132,0,0.072,0.059,-0.074,-0.027,0.067,0.008
C22orf39 (UniProt Q6P5X5),-0.04,–,-0.232,0.031,-0.071,0.093,-0.036,–,0.037,–,0.089,-0.036,0.031,-0.106,0.016,-0.07,0.038,-0.12,–,–
CDK8 (UniProt P49336),0.109,0.014,0.067,0.018,0,-0.038,0.011,0.014,-0.152,0.038,0.036,0.057,0.01,0.036,0.175,–,–,–,-0.002,-0.019
CNN3 (UniProt Q15417),0.02,-0.025,-0.057,–,-0.107,-0.051,-0.125,-0.144,0.091,0.023,-0.032,0.023,0.06,-0.124,0.047,-0.066,-0.056,0.108,0.047,-0.001
CMTM3 (UniProt Q96MX0),0.05,-0.078,0.017,–,0.098,-0.056,-0.033,0.072,-0.03,-0.087,0.096,0.05,-0.052,-0.08,0.009,-0.056,-0.007,0.013,-0.118,-0.189
COPS3 isoform 2 (UniProt Q9UNS2),-0.19,-0.295,–,0.418,0.029,-0.129,-0.364,-0.272,-0.007,-0.169,-0.597,–,0.138,-0.005,0,-0.041,0.227,-0.194,-0.14,0.011
CAV2 (UniProt P51636),-1.25 (active),-0.054,0.033,–,0.136,-0.251,-0.041,–,-0.088,0.147,–,–,0.066,0.027,0.106,0.221,-0.082,0.008,–,–
CDC42SE1 (UniProt Q9NRR8),-0.37,–,-0.022,-0.002,-0.01,-0.244,0.055,-0.002,-0.042,–,-0.065,0.107,-0.065,-0.065,0.128,0.055,0.055,-0.155,-0.048,-0.103
CEBPZOS (UniProt A8MTT3),0.066,0.014,0.009,0.033,-0.044,–,0.022,0.028,–,-0.03,–,–,0.121,-0.124,0.018,0.039,0.021,-0.027,-0.011,-0.056
CAB39L (UniProt Q9H9S4),-0.055,-0.041,-0.255,-0.032,0.042,0.035,0.083,-0.162,-0.016,-0.197,-0.043,–,–,–,–,–,–,–,-0.093,-0.101
